Results on 30 molecules are retold here after PubChem BioAssay.

Molecules are shown by their SMILES. Active and inactive are the calls of the source.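 Rule for the calls: active = compounds killing one labelled cell type while sparing the other, by normalised counts and ratio limits, not self-fluorescent; inactive = the rest.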

The test can be described thus: differential killing of epithelial or mesenchymal cells, primary screen, imaging, PC-3E GFP, TEM4-18 mCherry, co-culture (AID 1345086).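 For all read-outs here: cells exposed to compound for 72 h before imaging.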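 For red/green cell ratio (normalised): normalised mesenchymal count divided by normalised epithelial count so high means epithelial killing.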 The settings on record: imaging cell counts, at 1 µM; for red/green cell ratio (normalised): actives lie on both sides, counts scaled to control wells, 1 = unselective.
Where [1] appears, read: measured here: epithelial PC-3E GFP cell survival.
[2] abbreviates: measured here: mesenchymal TEM4-18 mCherry cell survival.

Regarding `C/C=C/[C@@H]1C=C[C@@H]2C[C@H](C)CC[C@H]2[C@]1(C)/C(O)=C1\C(=O)[C@H](CO)N(C)C1=O`, the red/green cell ratio (normalised) is 1.03 (inactive). Further, the normalised cell number under setting [1] was determined as 0.99. This molecule had a normalised cell number under setting [2] of 1.01.
With `Nc1nc2c(c(=O)[nH]1)NC(CNc1ccc(C(=O)NC(CCC(=O)O)C(=O)O)cc1)=CN2` (stereo not given), the red/green cell ratio (normalised) was 0.83 (inactive). For the same molecule, under setting [1], the normalised cell number was 1.19. This molecule came in with a normalised cell number under setting [2] of 0.99.
For `COC(=O)C[C@H]1C(C)(C)C(=O)[C@@H]2CC3=C(CC[C@]4(C)C3=CC(=O)O[C@H]4c3ccoc3)C1(C)C2=O`, in that order: 1.11 (inactive), 0.96 and 1.06.
For `CC1=C2[C@](C)(C=CC1=O)C[C@H](O)[C@H]1[C@H](C)C(=O)O[C@]21C`, the red/green cell ratio (normalised) is 1.06 (inactive). The normalised cell number under setting [1] amounted to 1.09. This molecule showed a normalised cell number under setting [2] of 1.15.
In the case of `Clc1ccc2ncc(Cl)nc2c1`, the red/green cell ratio (normalised) is 1.15 (inactive). Also, the normalised cell number under setting [1] came to 0.91. In addition, the normalised cell number under setting [2] amounted to 1.05.
In the case of `O=C(O)c1cn(C2CC2)c2cc(N3CCN(c4ccc(Cl)cc4Cl)CC3)c(F)cc2c1=O`, the red/green cell ratio (normalised) was 0.98 (inactive). The molecule also registered a normalised cell number under setting [1] of 1. This molecule also showed a normalised cell number under setting [2] of 0.98.
As to `CC(=O)O[C@H]1CC2CCC3C(CC[C@@]4(C)C3C[C@H]([N+]3(C)CCCCC3)[C@@H]4OC(C)=O)[C@@]2(C)C[C@@H]1N1CCCCC1` (stereo not given in full), the red/green cell ratio (normalised) was 0.86 (inactive). This molecule showed a normalised cell number under setting [1] of 1.03. In addition, the normalised cell number under setting [2] stood at 0.88.
Regarding `COc1ccc(-c2cc(=O)c3c(O)c(OC)c(O[C@H]4O[C@H](CO[C@@H]5O[C@@H](C)[C@H](O)[C@@H](O)[C@H]5O)[C@@H](O)[C@H](O)[C@H]4O)cc3o2)cc1`, the red/green cell ratio (normalised) is 0.98 (inactive). Besides, under setting [1], the normalised cell number stood at 1.05. In addition, the normalised cell number under setting [2] amounted to 1.03.
Consider `Oc1ccc(Oc2cnc3ccc(Cl)cc3n2)cc1`, for which the red/green cell ratio (normalised) was 0.74 (inactive). The normalised cell number under setting [1] amounted to 1.41. For the same molecule, the normalised cell number under setting [2] was 1.05.
`CO[C@H]1/C=C/O[C@@]2(C)Oc3c(C)c(O)c4c(O)c(c(/C=N/N5CCN(C)CC5)c(O)c4c3C2=O)NC(=O)/C(C)=C\C=C\[C@H](C)[C@H](O)[C@@H](C)[C@@H](O)[C@@H](C)[C@H](CC(C)=O)[C@@H]1C`: the red/green cell ratio (normalised) is 0.98 (inactive). This molecule came in with a normalised cell number under setting [1] of 1.05. Besides, the normalised cell number under setting [2] was determined as 1.03.
Consider `O=C(O)CC1OCc2c(O)cccc21` (stereo not given), for which the red/green cell ratio (normalised) is 0.47 (inactive). Further, under setting [1], the normalised cell number is 0.95. Under setting [2], the normalised cell number was 0.44.
As to `C=CC(C)(C)c1cccc2[nH]c3c(c12)C[C@@H]1CC[C@@]2(O)C4=CC(=O)[C@@H]5O[C@@]4(CC[C@]2(C)[C@@]31C)CC5(C)C`, the red/green cell ratio (normalised) is 1 (inactive). The molecule also gave a normalised cell number under setting [1] of 1.11. Also, under setting [2], the normalised cell number was determined as 1.11.
`CC(C)CCCC(C)C1CCC2C3CC(=O)[C@H]4C[C@@H](O)CC[C@]4(C)C3CC[C@]12C` (stereo not given in full): the red/green cell ratio (normalised) was 1.01 (inactive). The molecule further displayed a normalised cell number under setting [1] of 1.04. This molecule also registered a normalised cell number under setting [2] of 1.05.
Take `Cc1cccc(CN2CCN(C(c3ccccc3)c3ccc(Cl)c(C)c3)CC2)c1` (stereo not given): the red/green cell ratio (normalised) was 0.79 (inactive). Further, under setting [1], the normalised cell number came out at 1.23. This molecule had a normalised cell number under setting [2] of 0.97.
Turning to `COc1cc(CC(=O)O)c(C(C)=O)c(O)c1OC`, the red/green cell ratio (normalised) is 0.89 (inactive). Under setting [1], the normalised cell number turned out to be 1.18. Under setting [2], this molecule registered a normalised cell number of 1.06.
For the molecule `CC(C)CC1OC23SCC(c4ccccc4)N2C(=O)C1C(C)S3` (stereo not given), the red/green cell ratio (normalised) is 0.8 (inactive). Besides, under setting [1], the normalised cell number was 1.19. The normalised cell number under setting [2] stood at 0.96.
On to `COCC1O[C@@H](OC)[C@@H](OCc2ccccc2)[C@@H](OCc2ccccc2)C1O` (stereo not given in full), for which the red/green cell ratio (normalised) is 0.86 (inactive). The normalised cell number under setting [1] was 1.18. This molecule also showed a normalised cell number under setting [2] of 1.01.
For the molecule `O=C[C@H](O)[C@@H](O)[C@H](O)CO`, the red/green cell ratio (normalised) was 0.99 (inactive). Under setting [1], the normalised cell number turned out to be 0.97. The same molecule returned a normalised cell number under setting [2] of 0.97.
For `Nc1cc2ccccc2[nH]c1=O`, the red/green cell ratio (normalised) was 0.91 (inactive). This molecule gave a normalised cell number under setting [1] of 1.14. This molecule gave a normalised cell number under setting [2] of 1.04.
In the case of `Cc1c(F)c(F)cc2c(=O)n(N)c(=O)n(C3CC3)c12`, the red/green cell ratio (normalised) is 0.9 (inactive). For the same molecule, under setting [1], the normalised cell number was 0.79. Further, the normalised cell number under setting [2] was found to be 0.71.
Consider `COC1=C(O)C(=O)c2c(cc3oc(C(C)=O)c(O)c3c2O)C1=O`, for which the red/green cell ratio (normalised) was 1.19 (inactive). The molecule also registered a normalised cell number under setting [1] of 0.94. This molecule also returned a normalised cell number under setting [2] of 1.12.
In the case of `O=C(O)C1O[C@@H](O)[C@@H](O)[C@@H](O)C1O` (stereo not given in full), the red/green cell ratio (normalised) was 0.93 (inactive). Moreover, the normalised cell number under setting [1] came out at 1.22. The normalised cell number under setting [2] turned out to be 1.13.
For `COC1C(O)C(O)C(O)[C@@H](O)C1O` (stereo not given in full), in that order: 1.11 (inactive), 0.95 and 1.05.
For `C=CC(C)(C)c1cc(O)ccc1OC1OC(CO)C(O)C(O)C1O` (stereo not given), in that order: 1.01 (inactive), 0.93 and 0.94.
As to `NCCC[C@H](N)CC(=O)NC1CNC(=O)[C@H]([C@H]2C[C@H](O)N=C(N)N2)NC(=O)/C(=C/NC(N)=O)NC(=O)[C@H](CO)NC(=O)[C@H](CO)NC1=O` (stereo not given in full), the red/green cell ratio (normalised) is 0.82 (inactive). Moreover, the normalised cell number under setting [1] stood at 1.24. Moreover, the normalised cell number under setting [2] was found to be 1.02.
On to `C=CCSC[C@@H](N)C(=O)O`, for which the red/green cell ratio (normalised) is 0.86 (inactive). In addition, under setting [1], the normalised cell number came to 1.23. For the same molecule, the normalised cell number under setting [2] is 1.06.
Regarding `C/C=C/c1cc2c(c(=O)o1)C(=O)[C@@H](O)[C@H](C)O2`, the red/green cell ratio (normalised) was 1.02 (inactive). Under setting [1], this molecule displayed a normalised cell number of 0.9. Besides, the normalised cell number under setting [2] came to 0.92.
For `CC(C)=CCC/C(C)=C\CC1=C(C)C(=O)c2ccccc2C1=O`, in that order: 0.98 (inactive), 1.11 and 1.09.
Take `CC(C)=CCCC(C)[C@@H]1CC[C@]2(C)C3=C(CC[C@@]12C)C1(C)CC[C@H](O)C(C)(C)C1CC3` (stereo not given in full): the red/green cell ratio (normalised) is 0.9 (inactive). This molecule returned a normalised cell number under setting [1] of 1.09. The molecule further came in with a normalised cell number under setting [2] of 0.98.
As for `C=CC(C)(C)c1[nH]c2ccccc2c1C1=C(OC)C(=O)C(c2c(C(C)(C)C=C)[nH]c3ccccc23)=C(OC)C1=O`, the red/green cell ratio (normalised) is 0.88 (inactive). The molecule also came in with a normalised cell number under setting [1] of 1.23. Under setting [2], the normalised cell number is 1.08.
